# In PubChem BioAssay AID431 (Sanford-Burnham Center for Chemical Genomics, 2006):
# In all, about 63,000 compounds went through this assay and about 1,100 (1.7%) were called active. The sample holds actives, similar compounds and a random draw of the others, so the mix is not that of the screen.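 How the source made its calls: active means compounds whose percent cytotoxicity in the single-dose primary screen, scaled between solvent and toxic-drug controls, exceeds 50; inactive means the rest.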 Entries with a potency or affinity are not part of this list.
# Experiment: viability loss of HPDE-C7K cells – cell-based, fluorescence, HTS, primary screen (AID 431);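 further: 0% = DMSO solvent wells and 100% = doxorubicin-treated wells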
# Details: HPDE-C7K KRASV12 cells, Alamar Blue viability, 48 h; at 10 µM; stronger effect = higher value
row,SMILES,cytotoxicity
1,COc1cc(NS(=O)(=O)c2cc(C)ccc2OC)c(OC)cc1Cl,4% (inactive)
2,Cc1cc(N2CCN(C(=O)c3ccco3)CC2)n2nc(C)c(-c3ccccc3)c2n1,13.2% (inactive)
3,O=C1NC2(CCCCC2)N=C1c1ccccc1,0.3% (inactive)
4,O=C(c1cccc(C(=O)N2CCN(c3ncccn3)CC2)c1)N1CCN(c2ncccn2)CC1,-2.4% (inactive)
5,CC(C)n1c(C(=O)OCC(=O)NCc2ccc3c(c2)OCO3)cc2sccc21,22.7% (inactive)
6,Cc1ccccc1S(=O)(=O)Cc1ccc(C(=O)N2CCN(c3ccc(F)cc3)CC2)o1,3.3% (inactive)
7,CCOC(=O)n1ccc(C(=O)Nc2ccccc2F)n1,-9.8% (inactive)
8,CC1CCN(CC(O)COc2ccc(F)cc2)CC1 (centres undefined),-1.9% (inactive)
9,Cc1ccc2nc(-c3ccc(NC(=O)c4ccco4)cc3)[nH]c2c1,14.5% (inactive)
10,O=C(OCc1nnc(-c2ccccc2)o1)c1ccc2c(c1)OCCO2,5.4% (inactive)
11,CCCn1c(NC(=O)c2cccc(S(=O)(=O)N3CCCC3)c2)nc2ccccc21,54% (active)
12,Cc1ccc(C(=O)CC(C(=O)O)n2ccc(C)n2)cc1 (centres undefined),4.5% (inactive)
13,COc1ccc(N2CCN(C(=O)CN3C(=O)C4CC=CCC4C3=O)CC2)cc1 (centres undefined),0.2% (inactive)
14,CCOC(=O)c1c(C)c(C(=O)N2CCCCCC2)c(C)n1CC,-2.8% (inactive)
15,CCOC(=O)C1=C(C)OC(N)=C(C#N)C1c1ccsc1 (centres undefined),9.1% (inactive)
16,Nc1cc(N)nc(SCCOc2ccccc2F)n1,-15.6% (inactive)
17,c1cn2c(NC3CCCC3)c(-c3ccc(N4CCOCC4)cc3)nc2cn1,7.8% (inactive)
18,COc1ccc(OC)c(S(=O)(=O)N(C)CC(=O)N2CCN(c3cccc(Cl)c3)CC2)c1,-14.2% (inactive)
19,CCOC(=O)Nc1cc(=O)c2ccccc2o1,38.2% (inactive)
20,Cc1noc(/C=C/NCc2cccnc2)c1S(=O)(=O)N(C)CC(=O)N1CCc2ccccc21,2.4% (inactive)
21,COc1ccc(NS(=O)(=O)c2ccc(NS(C)(=O)=O)cc2)cc1,-20.7% (inactive)
22,Cc1cc(NC(=O)CCCS(=O)(=O)c2nc(-c3cccs3)cc(C(F)(F)F)n2)no1,4.1% (inactive)
23,COc1cccc(N2CC(O)Cn3c2nc2c3c(=O)n(CCCc3ccccc3)c(=O)n2C)c1 (centres undefined),7.7% (inactive)
24,CCN(CC)c1ccc(NC(=O)c2cnc3ccccn3c2=O)c(C)c1,3.9% (inactive)
25,O=C1c2ccccc2C(=O)N1CCN1CCOCC1,-1.3% (inactive)

row,SMILES,cytotoxicity
1,COc1ccccc1C1=NOC(Cn2c(=O)c3c(ncn3C)n(C)c2=O)C1 (centres undefined),-17.3% (inactive)
2,Cc1ccc(-c2nc(-c3ccccc3)no2)c(Cl)c1,-2.7% (inactive)
3,CCC(CC)C1C(C#N)=C(N)Oc2n[nH]c(C)c21 (centres undefined),56.7% (active)
4,COc1ccc(-c2onc(C)c2-c2ccccc2)c(O)c1,15.1% (inactive)
5,O=C(Oc1ccc2c(c1)OCO2)c1cc2c(s1)CCC2,66.1% (active)
6,COc1ccc(-c2nnnn2CCc2ccccc2)cc1,-2.2% (inactive)
7,CCN(CCCNC(=O)CCCn1c(=O)[nH]c2ccccc2c1=O)c1cccc(C)c1,-2.5% (inactive)
8,COc1cc(C2C3=C(Nc4ncnn42)c2ccccc2CC3)cc(OC)c1OC (centres undefined),62.6% (active)
9,O=C(CSC1=Nc2ccccc2C2=NC(CC(=O)NCc3ccco3)C(=O)N12)NCC1CCCO1 (centres undefined),-7.9% (inactive)
10,CCCn1nnc(NC(=O)COc2ccccc2Cl)n1,8.6% (inactive)
11,CCn1c(SCC(=O)Nc2nc(-c3ccc(C)cc3)cs2)nnc1-c1ccccc1O,46.4% (inactive)
12,Cc1nnc(SC(=O)N2c3ccccc3Sc3ccccc32)s1,-0.5% (inactive)
13,Cc1nc2sc3c(c2c2nnc(SCC(=O)NCc4ccco4)n12)CCCC3,5.1% (inactive)
14,Oc1ccc(Br)cc1-c1cc(-c2ccccc2F)[nH]n1,18% (inactive)
15,Cc1cc(C)c2c(=O)n(CC(=O)NCCCN3CCOCC3)sc2n1,20.5% (inactive)
16,CCOC(=O)c1c(C)[nH]c(C(=O)OCC(=O)N2CCc3ccccc32)c1C,-21.3% (inactive)
17,Cn1cccc1C(C(=O)NC1CCCCC1)N(C(=O)Cc1cccs1)C1CC1 (centres undefined),-22.4% (inactive)
18,CCOc1ccc(NC(=O)Cn2nnc(-c3ccccc3NC(=O)CC)n2)cc1,5.1% (inactive)
19,COCCn1c(SCC(=O)Nc2ccccc2)nc2c1c(=O)[nH]c(=O)n2C,-3.2% (inactive)
20,COC(=O)c1[nH]c2c(c1C)C(=O)CC(c1ccc(C)cc1)C2 (centres undefined),-3.1% (inactive)
21,CCOC(=O)C1CCCN(C(=O)c2cccs2)C1 (centres undefined),2.4% (inactive)
22,On1cnnc1-c1ccccc1,-12.7% (inactive)
23,CCOC(=O)C(CCSC)NC(=O)CN (centres undefined),-9.8% (inactive)
24,CCCCN(Cc1ccccc1)c1ncnc2nc[nH]c12,6.8% (inactive)
25,CCOC(=O)Cn1c(=O)n(C2CCCC2)c(=O)c2ccccc21,-5.4% (inactive)

row,SMILES,cytotoxicity
1,CCCCOc1ccc(-c2nnn(CC(=O)NCc3ccco3)n2)cc1,50.9% (active)
2,CCOC(=O)/C=C1\SCC(=O)N1Cc1nnc(-c2ccccc2Br)o1,-23.5% (inactive)
3,CCOc1ccc2[nH]c(=O)c(CN(CCOC)C(=O)N3CCOCC3)cc2c1,5.7% (inactive)
4,COCCNC(=O)CN1CCC(NC(=O)Nc2ccccc2)CC1,-1% (inactive)
5,CCC(NC(=O)OC(C)(C)C)C(=O)Oc1ccc2c3c(c(=O)oc2c1)CCC3 (centres undefined),-7.2% (inactive)
6,COC(=O)Cc1cc(=O)[nH]c(Nc2nc3ccccc3o2)n1,11.4% (inactive)
7,O=C(c1ccc(Br)o1)N1CCN(Cc2ccc3c(c2)OCO3)CC1,-4.9% (inactive)
8,COc1ccc(C2=NOC(C(=O)NCCCN3CCOCC3)C2)cc1 (centres undefined),1.1% (inactive)
9,O=c1cc(-c2ccccc2)[nH]c2ccccc12,46.8% (inactive)
10,O=C(NC1CCCCC1)c1sc(=S)n2c1[nH]c(=O)c1ccccc12,77.2% (active)
11,CCCc1nc(-c2cc3ccc(C)cc3[nH]c2=O)no1,6.3% (inactive)
12,O=C(NCCCNC(=O)c1ccccn1)c1ccccn1,9.7% (inactive)
13,CCN(CC)S(=O)(=O)c1ccc(N2CCCC2)c(C(=O)OCC(=O)/C(C#N)=C(\C)N)c1,10.5% (inactive)
14,O=C(NC1CCCc2ccccc21)C1CCC(CNc2c(N3CCOCC3)c(=O)c2=O)CC1 (centres undefined),-5% (inactive)
15,Cn1c(N2CCC(C(N)=O)CC2)nc2c1c(=O)n(Cc1ccc(Cl)cc1)c(=O)n2C,16.9% (inactive)
16,COc1ccc(NC(=O)C2CCCN(S(=O)(=O)c3cnc[nH]3)C2)cc1 (centres undefined),-5.3% (inactive)
17,CC1CCCC(C)N1C(=O)Cn1c(=O)sc2ccccc21 (centres undefined),0.8% (inactive)
18,O=C(COc1nncc2ccccc12)NCCC1=CCCCC1,-7.1% (inactive)
19,O=C(Nc1ccc(-c2noc(CCc3ccccc3)n2)cc1)c1cccnc1,47% (inactive)
20,Cc1ccc(C(=O)CSc2nnc(CNc3ccc(C)cc3C)n2Cc2ccco2)cc1,30.1% (inactive)
21,COc1cc(O)c(NC(C)=O)c2nonc12,1.5% (inactive)
22,CCCOC(=O)Nc1ccc(S(=O)(=O)Nn2cnnc2)cc1,5.7% (inactive)
23,Cc1c(NC(=O)Nc2ccc(Cl)c(Cl)c2)c(=O)n(-c2ccccc2)n1C,70.7% (active)
24,Cc1cccc(-c2noc(CCc3ccccc3)n2)c1,4.2% (inactive)
25,COc1ccc(NC(=O)CN2CCN(S(=O)(=O)c3ccc(C(C)C)cc3)CC2)cc1OC,-1.5% (inactive)

row,SMILES,cytotoxicity
1,COc1cc(OC)cc(-c2nnc(SCC(=O)N3c4ccccc4Sc4ccccc43)o2)c1,-24.8% (inactive)
2,CCOC(=O)N1CCN(C(=O)C2CC(=O)N(c3ccc(OC)cc3)C2c2ccc(OC)cc2)CC1 (centres undefined),-8.1% (inactive)
3,Cc1ccc(-c2nnn(CC(=O)N(c3ccccc3)C(C(=O)NC3CCCC3)c3ccco3)n2)o1 (centres undefined),-7.9% (inactive)
4,CCc1nnc(NC(=O)CSc2nc(C)c3c(c2C#N)CCCC3)s1,75.3% (active)
5,CN1C(=O)c2ccccc2N(C)C1c1ccc2c(c1)OCO2 (centres undefined),6.7% (inactive)
6,COc1ccc(-n2nnc3c(SCC(=O)NCC4CCCO4)ncnc32)cc1 (centres undefined),2.8% (inactive)
7,Cc1ccc2ncccc2c1NS(=O)(=O)c1ccccc1,-4.5% (inactive)
8,CCCCCC1CC(CC(=O)O)C(=O)O1 (centres undefined),-13.6% (inactive)
9,Cc1ccc2c(C)nc(Nc3nc(CSc4nnnn4-c4ccccc4)cc(=O)[nH]3)nc2c1,54.8% (active)
10,COc1cc(-c2nnc3sc(-c4cccs4)nn23)cc(OC)c1OC,62.9% (active)
11,CCOC(=O)Cc1c(C)c2ccc(N(CC)CC)cc2oc1=O,-21.9% (inactive)
12,Cn1c(=O)c2c(nc(NCCCN3CCOCC3)n2Cc2ccc(Cl)cc2Cl)n(C)c1=O,0.9% (inactive)
13,CCSc1nnc(NC(=O)c2cc(C)oc2C)s1,10.1% (inactive)
14,CCOC(=O)c1c(C)oc2c1cc(O)c1ccccc12,14% (inactive)
15,O=C(Oc1cccc2c(OC(=O)N3CCOCC3)cccc12)N1CCOCC1,6.1% (inactive)
16,CSc1nsc(SC)c1NC(=O)OCCc1ccccn1,-3.5% (inactive)
17,COc1ccc(Cl)cc1S(=O)(=O)n1nnc2ccccc21,4.4% (inactive)
18,O=C(COc1ccc2ccccc2c1Br)N1CCOCC1,-30.2% (inactive)
19,O=C(O)c1cc(S(=O)(=O)N2CCCCCC2)ccc1Cl,-3.9% (inactive)
20,Cc1nc(SCC(=O)O)c2oc3ccccc3c2n1,-10.8% (inactive)
21,CC(C)c1ccc(O)c(N)c1,8% (inactive)
22,c1ccc2c(c1)oc1c(NCCN3CCOCC3)ncnc12,-2.7% (inactive)
23,CCc1nnc(NC(=O)c2ccc(S(=O)(=O)N(CC(C)C)CC(C)C)cc2)o1,47.6% (inactive)
24,NS(=O)(=O)c1ccc(NC=C2C(=O)OC3(CCCCC3)OC2=O)cc1,8.5% (inactive)
